Hits are enriched below; roughly 7.3% of the tested compounds scored in any of these assays.
HEK293 viab = GF-AFC viability counterscreen for inhibitors of alpha-synuclein gene (SNCA) expression; HEK-293-SNCA-luc viability, GF-AFC fluorescence, 24 h; Potency, µM (top dose mostly 57.1 µM), without a hit: top-dose activity change, negative = cytotoxicity, actives largely listed as cytotoxic; hit rate 0.12% among 150,000; AID 1671193, 2021;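 also: potency is read from the fitted curve at half-maximal effect; 0% = DMSO-treated cells and -100% = medium-only wells without cells; nearly all actives have a fitted effect of over 30% in size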
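HEK-293-SNCA-luc cells (1500/well) plated 24 h, then exposed 24 h to a dilution series; GF-AFC added 30 min at 37C, fluorescence 405/540 nm; normalised to medium-only and DMSO wells, Hill fit.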
HEK cytotox = Cytotoxic Profiling in HEK 293 Cell Line of Diverse Libraries Using Quantitative High-Throughput Screening. HEK 293 viability, ATP luminescence (CellTiter-Glo), 48-72 h. Potency, µM (highest dose often 115 µM), without a hit: top-dose activity change, negative = cytotoxicity, most hits filed as inhibitors. hit rate 6.6% among 94,000. AID 1345083, 2018; also: potency is read from the fitted curve at half-maximal effect; % is scaled to controls: 0 for no effect and ±100 for the full control effect; nearly all actives have a fitted effect of over 60% in size
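Pintool-delivered compounds were incubated with HEK 293 cells (250 cells/well) at 37 degree Celsius for 48 or 72 hr. ATP-dependent luminescence (CellTiter-Glo) then reported remaining viable cells.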
FLuc inh-1 = Firefly luciferase inhibition profiling of diverse chemical library using quantitative high-throughput screening. Luciferin 4-monooxygenase (Photinus pyralis), P08659. hit rate 2.5% among 76,000. Potency, µM (series often up to 115 µM), actives largely listed as inhibitors. purified P. pyralis luciferase, luminescence, biochemical; also: potency is read from the fitted curve at half-maximal effect; % is scaled to controls: 0 for no effect and ±100 for the full control effect; nearly all actives have a fitted effect of over 65% in size
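Purified P. pyralis luciferase (10nM final) in 50mM Tris acetate pH 7.5, 10mM Mg acetate, 0.01% Tween-20, 0.05% BSA with 10uM D-luciferin and 10uM ATP. Compounds titrated qHTS. Luminescence imaged on CCD.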
IP6K1 inhibitor = Primary qHTS assay for small molecule inhibitors of Inositol hexaphosphate kinase 1 (IP6K1); Inositol hexakisphosphate kinase 1 (Homo sapiens), Q92551; IP6K1 kinase, ADP-Glo luminescence, 2 h; stronger effect = lower value; activity change, % (series mostly up to about 58 µM); hit rate 0.81% among 140,000; AID 1645851, 2021; in the data active = activity change below about -25%; also: % is scaled to controls: 0 for no effect and ±100 for the full control effect
Target sequence (Q92551 whole entry, looked up): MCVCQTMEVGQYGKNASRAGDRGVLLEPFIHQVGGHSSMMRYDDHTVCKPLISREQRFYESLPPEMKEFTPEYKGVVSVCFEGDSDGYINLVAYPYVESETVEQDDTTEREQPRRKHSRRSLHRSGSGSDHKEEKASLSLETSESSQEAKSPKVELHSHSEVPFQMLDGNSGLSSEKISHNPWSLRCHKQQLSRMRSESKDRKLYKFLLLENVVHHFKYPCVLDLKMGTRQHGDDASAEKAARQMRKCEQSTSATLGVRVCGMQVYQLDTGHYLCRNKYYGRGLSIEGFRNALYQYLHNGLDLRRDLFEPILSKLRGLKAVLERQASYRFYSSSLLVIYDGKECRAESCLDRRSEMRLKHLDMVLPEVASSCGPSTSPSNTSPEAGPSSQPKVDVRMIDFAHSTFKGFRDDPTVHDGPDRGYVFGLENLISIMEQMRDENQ
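ADP-Glo luminescence measures ADP made by human IP6K1 during a 2 h RT reaction with ATP/IP6 (mix at 1.3 mM/130 uM); top library doses 57.5 and 19.1 uM final.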
3T3 cytotox = Cytotoxic Profiling in NIH 3T3 Cell Line of Diverse Libraries Using Quantitative High-Throughput Screening; NIH 3T3 viability, CellTiter-Glo ATP luminescence, 48-72 h; Potency, µM (highest dose often 96.7 µM), for inactives: at the highest dose activity change, negative = cytotoxicity, most hits filed as inhibitors; hit rate 4.3% among 94,000; AID 1345082, 2018; also: potency is read from the fitted curve at half-maximal effect; % is scaled to controls: 0 for no effect and ±100 for the full control effect; nearly all actives have a fitted effect of over 55% in size
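Cells were seeded at 400 per well, treated with pin-transferred compound, and kept 48 or 72 hr at 37 °C before CellTiter-Glo addition and luminescence imaging of cellular ATP.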
SNCA expr inhib = Primary qHTS assay for inhibitors of alpha-synuclein gene (SNCA) expression; hit rate 0.17% among 140,000; Potency, µM (top dose mostly 57.2 µM), without a hit: at the highest dose activity change, negative = inhibition, most hits filed as inhibitors; HEK-293 SNCA-luciferase knock-in, luminescence, 24 h;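 also: potency is read from the fitted curve at half-maximal effect; plate controls were DMSO cells for no effect and cell-free wells for full effect; nearly all actives have a fitted effect of over 45% in size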
FLuc SDR no ATP = Firefly luciferase (FLuc-C-HiBiT) SDR gain of signal screen - without ATP. shares compounds with FLuc inh-1. Potency, µM (series often up to 32.7 µM), for inactives: at the highest dose activation (signal gain), actives largely listed as activators. hit rate 7.8% among 1,300. Purified FLuc-C-HiBiT, Nano-Glo HiBiT luminescence, no ATP; also: potency is read from the fitted curve at half-maximal effect; nearly all actives have a fitted effect of over 55% in size
FLuc SDR ATP = Firefly luciferase (FLuc-C-HiBiT) SDR gain of signal screen - plus ATP. hit rate 8.7% among 1,300. Potency, µM (top dose mostly 32.7 µM), without a hit: top-dose activation (gain of signal), usual class: activators. shares compounds with FLuc inh-1. purified FLuc-C-HiBiT + ATP, HiBiT complementation luminescence;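 also: signal reports ligand binding via conformational change of the enzyme rather than luciferase catalysis; potency is read from the fitted curve at half-maximal effect; % of control where 0% means no effect; nearly all actives have a fitted effect of over 55% in size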
FLuc inh-2 = Firefly luciferase (FLuc-C-HiBiT) enzymatic inhibition screen - Functional assay; shares compounds with FLuc inh-1; hit rate 42% among 1,300; purified FLuc-C-HiBiT enzyme, luciferin luminescence; Potency, µM (doses to about 32.7 µM), for the others: at the top dose activity change, negative = inhibition, hits mostly inhibitors; also: potency is read from the fitted curve at half-maximal effect; % is scaled to controls: 0 for no effect and ±100 for the full control effect; nearly all actives have a fitted effect of over 70% in size
* marks the source's active call; other numbers are inactive results; i = inactive; ? = inconclusive; / = not tested or not shown; [ ] = another dose, or the depositor's remark. Unless noted, calls follow the shape of the dose curve; as a rule, active = well fitted curve in the direction sought with a large enough effect; inconclusive = small, poorly fitted or top-dose-only effect, or another doubt; inactive = no such curve, though single readings can be large; an effect the other way counts as inactive or inconclusive.

SMILES	HEK293 viab	HEK cytotox	FLuc inh-1	IP6K1 inhibitor	3T3 cytotox	SNCA expr inhib	others
CCCCc1cn(C[C@H]2CC3CCN2C[C@@H]3C(=O)NCc2ccco2)nn1 (some centres undefined)	1%[87.6 µM]	-22%[172 µM]	i	10	-13%[174 µM]	-15%[87.6 µM]
CC(C)CC(=O)N1[C@H]2CC[C@@H]1c1cnc(-c3ccc(F)cc3)nc1C2	-14%	20µM*	i	4	?	-11%
COc1cccc(Nc2cc3c(cn2)CN(C)CCN3)c1	-1%[87.6 µM]	?	4.5µM*	-2	?	38%[87.6 µM]	FLuc SDR no ATP=20%[65.7 µM];FLuc SDR ATP=15%[65.7 µM];FLuc inh-2=23µM*
CCS(=O)(=O)N1[C@H]2CC[C@@H]1c1cnc(-c3ccc(F)cc3)nc1C2	-3%	40µM*	i	4	-30%	35%
c1cc(CN2C[C@H](c3ccc4c(c3)OCO4)[C@@H]3[C@H]2C2CCN3CC2)ccn1	9%	1%	i	4	-25%	-10%
Cc1nc(-c2cccs2)cc([C@H]2CN3CC[C@H]2C[C@@H]3CNC(=O)C2CC2)n1	12%[87.6 µM]	-18%[172 µM]	i	-16	-27%[174 µM]	-2%[87.6 µM]
CCOC(=O)[C@H]1CN(C(=O)C2CCCC2)[C@]2(C)C(=O)Nc3ccccc3[C@H]12	5%[23.9 µM]	?	/	16	-17%[46.1 µM]	-15%[25.6 µM]
CC(C)N1CC2CCC(C1)N2Cc1ccc(-c2cncnc2)cc1	5%[87.6 µM]	-6%[172 µM]	i	-10	-15%[138 µM]	12%[87.6 µM]
Cc1nc(-c2cccs2)cc([C@H]2CN3CC[C@H]2C[C@@H]3CNC(=O)Nc2cccc(C(F)(F)F)c2)n1	-11%	25µM*	i	-9	25µM*	?
CCOC(=O)[C@H]1CN(C(=O)c2cc(C)oc2C)[C@]2(C)C(=O)N(CCOC)c3ccccc3[C@H]12	-12%[23.9 µM]	?	/	14	?	0%[25.6 µM]
COc1ccc(-c2cc3c(cn2)CN(C)CCN3)cc1OC	13%[87.6 µM]	-43%[172 µM]	?	-10	?	160%[87.6 µM]
Cc1nc(-c2ccco2)cc([C@H]2CN3CC[C@H]2C[C@@H]3CNC(=O)c2cccs2)n1	-5%[87.6 µM]	-29%[172 µM]	i	17	-25%[138 µM]	29%[87.6 µM]
Cc1nc(-c2cccs2)cc([C@H]2CN3CC[C@H]2C[C@@H]3CNC(=O)c2ccc3c(c2)OCO3)n1	-14%	?	i	0	40µM*	-15%
Cn1cccc1CN1CCC2(CN[S+](=O)([O-])c3cccnc3O2)C1 (centres undefined)	2%	i	/	6	i	-22%
Cc1cccc(NC(=O)N2[C@H]3CC[C@@H]2c2cnc(-c4ccccc4)nc2C3)c1	-1%	40µM*	i	18	?	49%
Cc1ccc(C(=O)NC[C@H]2C[C@@H]3CCN2C[C@@H]3c2cc(-c3cccs3)nc(C)n2)cc1	?	?	i	19	28µM*	?
C=C[C@H]1CN2CC[C@H]1C[C@@H]2CNC(=O)c1ccc(F)c(Cl)c1	12%[87.6 µM]	-20%[172 µM]	i	11	?	24%[87.6 µM]
CC(C)CN1CCN(c2ccc(Cl)nn2)C(=O)C1	5%[87.6 µM]	i	i	-14	-5%[138 µM]	5%[87.6 µM]
C=C[C@H]1CN2CC[C@H]1C[C@@H]2CNS(=O)(=O)c1cccc(C#N)c1	3%[87.6 µM]	1%[172 µM]	i	3	-14%[174 µM]	25%[87.6 µM]
c1nc(N2C[C@@H](c3ccc4c(c3)OCO4)[C@@H]3[C@H]2C2CCN3CC2)c2[nH]cnc2n1	13%	-6%	i	4	-10%	1%	FLuc SDR no ATP=13%;FLuc SDR ATP=10%;FLuc inh-2=3%
Cc1ccccc1S(=O)(=O)N1[C@H]2CC[C@@H]1c1cnc(-c3ccccc3)nc1C2	-4%	25µM*	i	20	?	18%
Cc1cc(-c2cc3c(cn2)CN(CC(C)C)CCN3)ccn1	-13%[87.6 µM]	?	4.5µM*	-12	?	49%[87.6 µM]	FLuc SDR no ATP=?;FLuc SDR ATP=17%[49.3 µM];FLuc inh-2=16µM*
Cc1nc(-c2ccccc2Br)cc([C@H]2CN3CC[C@H]2C[C@@H]3CNC(=O)c2cccs2)n1	?	79µM*	i	-3	?	-17%
Cc1cccc(NC(=O)N2[C@H]3CC[C@@H]2c2cncnc2C3)c1	-5%	0%	i	3	i	6%
CC(C)(C)CC(=O)N1C[C@@H]2C[C@H](C1)c1ccc(NC(=O)Nc3cccc(F)c3)c(=O)n1C2	-3%	?	14µM*	-14	?	62%	FLuc SDR no ATP=14%;FLuc SDR ATP=8%;FLuc inh-2=-15%
SMILES	HEK293 viab	HEK cytotox	FLuc inh-1	IP6K1 inhibitor	3T3 cytotox	SNCA expr inhib	others
O=C(C1CCCC1)N1[C@H]2CC[C@@H]1c1cnc(-c3ccc(F)cc3)nc1C2	-3%	16µM*	i	2	-11%	-19%
Cc1nc(-c2cccs2)cc([C@H]2CN3CC[C@H]2C[C@@H]3CNC(=O)c2ccccc2)n1	-11%[87.6 µM]	?	i	17	?	-12%[87.6 µM]
COc1ccc(CC(=O)N2CCN(CCn3nc4n(c3=O)CCCC4)CC2)cc1	/	-1%	/	-6	-13%	/
CC/C=C/C=C/C1(C)OC(OC)=C(C(=O)C2C(C)C(=O)c3cc(OC)c(O)c(O)c3C2(C)O)C1=O (centres undefined)	-16%[23.9 µM]	/	/	5	/	/
Cc1ccc(C)c(S(=O)(=O)N2[C@H]3CC[C@@H]2c2cnc(-c4ccccc4)nc2C3)c1	8%	-41%	i	2	-17%	-18%
CCOC(=O)[C@H]1CN(C(=O)OCC)[C@]2(C)C(=O)N(CCOC(C)=O)c3ccccc3[C@H]12	-7%[23.9 µM]	-3%[57.5 µM]	/	0	?	-3%[25.6 µM]
